Measured values published in PubChem BioAssay (EPA / NIEHS).
Several values for one entry are separate records, joined by “and”; a condition that tells them apart may be missing. Identical values can stand only once. Some compounds were tested as several samples or in several runs, with calls that do not always agree. Activity calls are given as the source filed them. Rule for the calls: active = hit-call score of the fitted dose curve at least 0.9, where 1 is the maximum; inactive = score below 0.9.

read-out: Monokine induced gamma interferon (MIG), CXCL9 (gene 4283); assay: BSK_BE3C_MIG: BioMAP Diversity Plus: BE3C Assay for Monokine induced gamma interferon (MIG) Biomarker Activity (AID 2283035); conditions: primary human bronchial epithelial cells; actives raise or lower the signal
Description: BSK_BE3C is a cell-based, multiplexed-readout assay that uses bronchial epithelial cell, a human lung primary cell, with measurements taken at 24 hours after chemical dosing in a 96-well plate.BSK_BE3C_MIG is an assay component measured in the BSK_BE3C assay. It measures MIG antibody related to regulation of gene expression using ELISA technology.Data from the assay component BSK_BE3C_MIG was analyzed into 1 assay endpoint. This assay endpoint, BSK_BE3C_MIG, was analyzed with bidirectional fitting relative to DMSO as the negative control and baseline of activity. Using a type of binding reporter, gain or loss-of-signal activity can be used to understand changes in the signaling as they relate to the gene CXCL9. Furthermore, this assay endpoint can be referred to as a primary readout, because this assay has produced multiple assay endpoints where this one serves a signaling function. To generalize the intended target to other relatable targets, this assay endpoint is annotated to the cytokine intended target family, where the subfamily is chemotactic factor.
The levels of cell surface (or secreted, indicated by the prefix "s") biomarker endpoints were measured by ELISA. Overt cytotoxicity to cells in confluent adherent cultures (all systems other than the BT system) was assessed by measuring total protein levels using sulforhodamine B (SRB) staining in parallel cultures at the time of biomarker measurements, indicated as SRB endpoints. For proliferation assays for adherent cell types, individual cell types are cultured at sub-confluence and relative cell numbers quantified by SRB staining at time points optimized for each system (48 h: 3C and CASM3C systems; 72 h: BT and HDF3CGF systems; 96 h: SAg system). SRB was performed by staining cells with 0.1% SRB after fixation with 10% TCA and reading wells at 560 nm.Viability and proliferation of PBMC (T cells) was quantified by Alamar Blue reduction for the SAg and BT systems. For PBMC viability (referred to as PBMC Cytotoxicity within the assay endpoint names), cells were plated (75,000/well in a 96-well plate) and then chemical samples added for 1 h before addition of activators, SEB and TSST-1 (20 ng/mL final concentration each). Cells were incubated for 90 h. Then, Alamar Blue (20 uL/well) (Invitrogen, Cat DAL1100) was added for 6 h, and the plates were read with a fluorescence microplate reader at 546/580 nm (excitation/emission). For PBMC proliferation, cells were plated and activated as above but incubated for only 16 h prior to addition of Alamar Blue. Plates were read after 6 h.

Structure (SMILES)	outcome	AC50
CCC(C)c1cc([N+](=O)[O-])cc([N+](=O)[O-])c1O (stereo not given)	inactive	–
N#Cc1ccc(N(CC(N)=O)CC(F)(F)F)cc1C(F)(F)F	inactive	–
O=C(O)C(F)(F)C(F)(F)C(F)(F)C(F)(F)C(F)(F)C(F)(F)C(F)(F)C(F)(F)F	–	32.7 µM (active) and 50.1 µM (active) and 52.7 µM (active)
CCC(C)(CC)c1cc(NC(=O)c2c(OC)cccc2OC)on1	inactive	–
C=CC(N)=O	inactive	–
CC(C)(c1ccccc1)c1ccc(O)cc1	–	32.2 µM (active)
CCCN(CCC)N=O	inactive	–
Nc1ccc(-c2ccc(N)cc2)cc1	inactive	–
CN(C)c1nc(=O)n(C2CCCCC2)c(=O)n1C	inactive	–
C[C@]12CCC(=O)C=C1CC[C@@H]1[C@@H]2CC[C@]2(C)C(=O)CC[C@@H]12	inactive	–
Oc1ccc(C(c2ccc(O)cc2)(C(F)(F)F)C(F)(F)F)cc1	–	37.3 µM (active)
C[C@]12CCC(=O)C=C1CC[C@@H]1[C@@H]2CC[C@@]2(C)[C@H]1CC[C@]2(C)O	inactive	–
CCCCCCCCCc1ccc(O)cc1	–	18.5 µM (active)
CCCCCCCCOC(=O)c1ccccc1C(=O)OCCCCCCCC	inactive	–
Oc1c(Cl)c(Cl)c(Cl)c(Cl)c1Cl	–	11.8 µM (active) and 30.3 µM (active)
Cc1cc(O)ccc1Cl	inactive	–
O=S(=O)(O)C(F)(F)C(F)(F)C(F)(F)C(F)(F)C(F)(F)C(F)(F)F	inactive	–
CCC(C)(c1ccc(O)cc1)c1ccc(O)cc1	inactive	–
O=NN(c1ccccc1)c1ccccc1	inactive	–
NS(=O)(=O)C(F)(F)C(F)(F)C(F)(F)C(F)(F)C(F)(F)C(F)(F)C(F)(F)C(F)(F)F	inactive	58.2 µM (active) and 54.8 µM (active)

Structure (SMILES)	outcome	AC50
CN(C)CCO	inactive	–
c1ccc(-c2ccccc2)cc1	inactive	–
Sc1ccccc1	inactive	–
CCNc1nc(NC(C)C)nc(SC)n1	inactive	–
Cc1cccc(C)c1N	inactive	–
ClC(Cl)=C(c1ccc(Cl)cc1)c1ccc(Cl)cc1	inactive	–
O=C(NC(=O)c1c(F)cccc1F)Nc1cc(Cl)c(OC(F)(F)C(F)F)c(Cl)c1	inactive	–
Nn1cnnc1	inactive	–
COS(=O)(=O)OC	inactive	–
CC(C)(O)C(=O)Nc1ccc([N+](=O)[O-])c(C(F)(F)F)c1	inactive	–
Clc1ccc(C(c2ccccc2Cl)C(Cl)(Cl)Cl)cc1 (stereo not given)	inactive	–
Clc1ccc(C(Cl)(Cl)Cl)cc1	inactive	–
C=CC(=O)NCNC(=O)C=C	inactive	–
CCCCCCCCCC[N+](C)(C)CCCCCCCCCC	–	8.77 µM (active)
COc1ccc(O)c(C(C)(C)C)c1	inactive	–
Cc1ccccc1O	inactive	–
Cc1ccccc1CO[C@@H]1C[C@@]2(C(C)C)CC[C@]1(C)O2	inactive	–
CC(C)C(=O)OCC(C)(C)C(OC(=O)C(C)C)C(C)C (stereo not given)	inactive	–
CCOCCOC(C)=O	inactive	–
